The whole screen tested about 5,500 compounds, of which about 2,000 (36%) were called active. Inconclusive results (about 18%) are left out. No stated cut-off is given here; in the data, active means normalized growth mostly below about 0.91 (no sharp cut-off); inconclusive means no clear call, values can overlap the other calls; inactive means mostly above about 0.92. This is one part of the list.
Assay: chemical genetic growth profiling, strain panel (AID 1159580);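 further: tested at 20 µM; growth read once vehicle control cultures reached saturation at 30 °C; 1 = growth at the plate median or of vehicle wells; lower values mean less growth of the strain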
Conditions: S. cerevisiae deletion strains, growth OD

Measured: normalized growth

COc1ccc(-c2coc3cc(O)ccc3c2=O)c(O)c1O
inactive: locus YBR009C, strain hhf1, active compounds read low 0.955 | locus YBR171W, strain sec66, active compounds read low 0.984 | locus YCL016C, strain dcc1, active compounds read low 0.94 | locus YCL061C, strain MRC1, active compounds read low 0.925 | locus YCL069W, strain vba3, active compounds read low 0.979 | locus YCR088W, strain abp1, active compounds read low 0.971 | locus YDL005C, strain med2, active compounds read low 0.979 | locus YDL040C, strain nat1, active compounds read low 0.999 | locus YDR001C, strain nth1, active compounds read low 0.976 | locus YDR137W, strain rgp1, active compounds read low 1.06 | locus YDR159W, strain sac3, active compounds read low 1.05 | locus YDR195W, strain ref2 0.992 | locus YDR335W, strain msn5, active compounds read low 0.948 | locus YDR392W, strain spt3, active compounds read low 0.869 | locus YEL003W, strain gim4, active compounds read low 0.977 | locus YEL037C, strain rad23, active compounds read low 0.969 | locus YEL061C, strain CIN8 (second series), active compounds read low 0.963 | locus YER016W, strain bim1, active compounds read low 0.94 | locus YER111C, strain swi4, active compounds read low 0.933 | locus YER155C, strain BEM2 (second series), active compounds read low 0.944 | locus YGL167C, strain pmr1, active compounds read low 0.979 | locus YGL227W, strain vid30, active compounds read low 0.989 | locus YGL240W, strain doc1, active compounds read low 0.964 | locus YHR013C, strain ard1, active compounds read low 0.861 | locus YHR030C, strain SLT2, active compounds read low 1.02 | locus YHR079C, strain IRE1, active compounds read low 1.02 | locus YJL092W, strain hpr5, active compounds read low 0.975 | locus YJL095W, strain BCK1 (second series), active compounds read low 0.952 | locus YJL095W, strain BCK1, active compounds read low 1.01 | locus YJL115W, strain asf1, active compounds read low 0.968 | locus YJL129C, strain trk1, active compounds read low 1.03 | locus YJL154C, strain vps35, active compounds read low 0.988 | locus YJR066W, strain TOR1, active compounds read low 0.927 | locus YKR026C, strain gcn3, active compounds read low 0.995 | locus YKR091W, strain srl3, active compounds read low 0.991 | locus YLL001W, strain dnm1, active compounds read low 0.971 | locus YLL026W, active compounds read low 0.98 | locus YLL041C, strain sdh2, active compounds read low 0.968 | locus YLR027C, strain aat2, active compounds read low 0.93 | locus YLR113W, strain HOG1, active compounds read low 1.01 | locus YLR221C, strain rsa3, active compounds read low 0.92 | locus YLR258W, strain gsy2, active compounds read low 0.947 | locus YLR320W, strain mms22, active compounds read low 0.905 | locus YLR370C, strain arc18, active compounds read low 0.916 | locus YLR384C, strain iki3, active compounds read low 0.998 | locus YML120C, strain ndi1, active compounds read low 1 | locus YMR125W, strain sto1, active compounds read low 1.01 | locus YMR129W, active compounds read low 0.967 | locus YMR205C, strain PFK2, active compounds read low 0.971 | locus YMR231W, strain pep5, active compounds read low 0.937 | locus YNL071W, strain lat1, active compounds read low 0.955 | locus YNL183C, strain NPR1, active compounds read low 0.965 | locus YNL248C, strain rpa49, active compounds read low 0.939 | locus YNL322C, strain KRE1 (second series), active compounds read low 0.974 | locus YNR049C, strain mso1, active compounds read low 0.982 | locus YOR001W, strain rrp6, active compounds read low 0.988 | locus YOR070C, strain gyp1, active compounds read low 0.943 | locus YOR080W, strain dia2, active compounds read low 0.986 | locus YOR231W, strain MKK1, active compounds read low 1.04 | locus YOR270C, strain vph1, active compounds read low 0.96 | locus YOR290C, strain snf2, active compounds read low 0.961 | locus YPL078C, strain atp4, active compounds read low 0.991 | locus YPL240C, strain hsp82, active compounds read low 0.975 | locus YPL256C, strain CLN2, active compounds read low 1.02
active: locus YAL021C, strain ccr4, active compounds read low 0.817 | locus YAL026C, strain drs2, active compounds read low 0.818 | locus YAL030W, strain snc1, active compounds read low 0.874 | locus YBL061C, strain skt5, active compounds read low 0.825 | locus YBR023C, strain chs3, active compounds read low 0.877 | locus YBR231C, strain swc5, active compounds read low 0.837 | locus YBR279W, strain paf1, active compounds read low 0.893 | locus YCL011C, strain gbp2, active compounds read low 0.898 | locus YDR069C, strain doa4, active compounds read low 0.762 | locus YDR297W, strain sur2, active compounds read low 0.898 | locus YDR334W, strain swr1, active compounds read low 0.872 | locus YER015W, strain faa2, active compounds read low 0.737 | locus YFR010W, strain ubp6, active compounds read low 0.873 | locus YGL173C, strain kem1, active compounds read low 0.671 | locus YGL253W, strain hxk2, active compounds read low 0.881 | locus YHR027C, strain rpn1, active compounds read low 0.669 | locus YHR142W, strain chs7, active compounds read low 0.86 | locus YJL164C, strain tpk1, active compounds read low 0.863 | locus YJL166W, strain qcr8, active compounds read low 0.817 | locus YKL160W, strain elf1, active compounds read low 0.902 | locus YLR262C, strain YPT6 (second series), active compounds read low 0.743 | locus YLR342W, strain FKS1, active compounds read low 0.753 | locus YLR357W, strain rsc2, active compounds read low 0.749 | locus YMR058W, strain fet3, active compounds read low 0.333 | locus YNL209W, strain ssb2, active compounds read low 0.633 | locus YOR083W, strain WHI5, active compounds read low 0.866 | locus YOR106W, strain vam3, active compounds read low 0.542 | locus YOR265W, strain rbl2, active compounds read low 0.918 | locus YPL051W, strain arl3, active compounds read low 0.686 | locus YPL106C, strain sse1, active compounds read low 0.813
